Hit rate of the full screen: of about 310,000 compounds, about 14,000 (4.5%) showed an effect of 50% or more. The effect is printed as a negative number. The entries come from a sample that favours strong results as a whole.
target: human ether-à-go-go-related gene (hERG) potassium channel (human, UniProt Q12809); test: primary screen, population patch clamp on CHO cells stably expressing hERG; higher = less effect of the substance
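Note: peak tail current of the secondary pulse compared with the same well before compound.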

Sequence of human ether-à-go-go-related gene (hERG) potassium channel (Q12809 whole entry, looked up): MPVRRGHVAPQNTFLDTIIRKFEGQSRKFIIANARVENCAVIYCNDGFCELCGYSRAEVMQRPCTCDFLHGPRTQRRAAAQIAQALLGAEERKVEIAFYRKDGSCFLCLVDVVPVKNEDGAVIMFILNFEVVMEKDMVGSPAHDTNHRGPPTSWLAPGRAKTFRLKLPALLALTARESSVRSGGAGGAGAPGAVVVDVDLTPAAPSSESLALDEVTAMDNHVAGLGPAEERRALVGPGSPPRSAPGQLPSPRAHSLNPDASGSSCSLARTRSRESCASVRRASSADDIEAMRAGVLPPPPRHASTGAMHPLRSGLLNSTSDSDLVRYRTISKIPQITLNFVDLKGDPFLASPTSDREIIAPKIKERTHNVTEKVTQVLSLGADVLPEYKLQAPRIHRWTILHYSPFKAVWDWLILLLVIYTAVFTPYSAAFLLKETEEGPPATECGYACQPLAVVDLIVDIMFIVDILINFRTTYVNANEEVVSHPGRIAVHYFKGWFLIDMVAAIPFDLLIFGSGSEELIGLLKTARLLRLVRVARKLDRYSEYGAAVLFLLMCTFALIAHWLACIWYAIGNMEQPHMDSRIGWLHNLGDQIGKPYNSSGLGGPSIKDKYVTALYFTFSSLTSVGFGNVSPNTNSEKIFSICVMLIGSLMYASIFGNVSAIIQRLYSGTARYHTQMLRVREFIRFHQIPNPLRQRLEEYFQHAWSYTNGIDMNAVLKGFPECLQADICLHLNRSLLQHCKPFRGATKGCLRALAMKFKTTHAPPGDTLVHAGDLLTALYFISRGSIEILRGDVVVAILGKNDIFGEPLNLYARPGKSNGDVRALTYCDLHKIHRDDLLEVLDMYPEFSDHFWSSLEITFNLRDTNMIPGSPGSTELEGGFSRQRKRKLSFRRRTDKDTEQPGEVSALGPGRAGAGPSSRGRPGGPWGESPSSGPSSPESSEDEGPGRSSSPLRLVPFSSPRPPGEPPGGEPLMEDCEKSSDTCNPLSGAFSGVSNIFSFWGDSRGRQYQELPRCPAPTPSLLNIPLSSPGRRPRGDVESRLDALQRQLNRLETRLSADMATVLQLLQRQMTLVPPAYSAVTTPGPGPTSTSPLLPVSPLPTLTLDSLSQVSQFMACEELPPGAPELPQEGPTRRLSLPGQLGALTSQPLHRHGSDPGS

Structure (SMILES)	hERG current change (%, negative = inhibition) at 10uM
FC(F)(F)c1cccc(Nc2nc(N3CCCC3)nc(N3CCCC3)n2)c1	23.7%
CCOc1ccc(OCCC(=O)NNC(=O)c2nn(C)c(=O)c3ccccc23)cc1	-13.1%
Cc1c(C#N)c(N)nc(Cl)c1C#N	25.9%
CN(C)S(=O)(=O)c1cc(NC(=O)CSc2cccc[n+]2[O-])ccc1Cl	9.64%
O=C(c1ccsc1)N1CCCC(N2CCN(c3cccc(C(F)(F)F)c3)CC2)C1 (stereo not drawn)	-64.2%
O=C(Nc1ccccc1Cl)Oc1ccc(Cl)cc1Cl	12.8%
O=C(CCCCCNC(=O)N1CCn2c1nc1ccccc12)NCCc1ccccc1	9.42%
O=C(NC1CCCCCC1)c1cc2c(=O)n3ccccc3nc2s1	0.251%
CCOC(=O)/C(=N\Nc1cc(Cl)ccc1Cl)N1CCN(C)CC1	-16.9%
COc1ccc(NC(=S)N/C(=N/S(=O)(=O)c2ccc(C)cc2)c2ccccc2)cc1	21.2%
COc1cccc(NC(=O)C(NCC(C)(C)CN(C)C)c2ccccc2)c1.O=C(O)C(=O)O (stereo not drawn)	-48.4%
CCOC(=O)c1ccc2c(c1)n(CC)c(/C=C/Nc1ccccc1)[n+]2CC.[I-]	-80%
CCOc1ccc(CN2CCN(Cc3cnc(-c4ccccc4)s3)CC2CCO)cc1 (stereo not drawn)	-90.7%
COC(=O)c1ccc(NC(=O)c2c(C(=O)Nc3ccccc3)sc3nc(C)cc(=O)n23)cc1	15.3%
N#C/C(=C(\O)Cc1ccccc1)c1nc2ccccc2[nH]1	15.6%
CCOc1cc(CN2CCN(C(=O)c3ccco3)CC2)ccc1OC	-28.7%
O=C(NCCNc1ccc([N+](=O)[O-])cc1)c1ccco1	-23.7%
COc1ccc(CCNC(=O)C2CCCN(Cc3nc(-c4cccc(Cl)c4)oc3C)C2)cc1OC (stereo not drawn)	-84.1%
Cc1ccc(CS(=O)Cc2ccc(C(=O)N3CCOCC3)o2)cc1 (stereo not drawn)	-33.3%
COc1ccc(/C=C/c2nc(-c3ccccc3O)n(-c3ccccc3)n2)cc1	-2.17%
Cc1ccc(-n2cc(CN(C)CCc3cn[nH]c3)c(-c3cccc(C)c3)n2)cc1	-68%
COc1ccccc1OCC(=O)N1CCC2(CC1)CC(=O)c1ccccc1O2	-40.2%
CC(=O)N1CC(C)Sc2ccc(S(=O)(=O)NCc3ccc(F)cc3)cc21 (stereo not drawn)	-49.6%
O=C(Nc1cccc(S(=O)(=O)N2CCCCCC2)c1)C1CCC1	-57.4%
CCOC(=O)C1CCN(S(=O)(=O)c2ccc(OCC(=O)OC)cc2)CC1	-9.54%
CSc1nc2c(cc1C#N)CCCCC2	7.65%
Cc1ccc2sc(N3CCN(C(=O)c4ccc([N+](=O)[O-])o4)CC3)nc2c1C	3.89%

From article PMC4336329 (PLoS ONE, 2015)
